# Only some compounds are listed: those with a hit (about 6.9% of all), similar ones and a draw of the others.
# CSC inhib – cancer stem cell viability inhibitors, primary screen, luminescence. cancer stem cell-like cells viability. inhibition, % at 7.5 µM. 300,000 compounds, 1.1% hits. AID 2717, 2010; in the data active = inhibition above about 75%; inconclusive = no clear call, values can overlap the other calls; tested in HMLE shEcad cells
# MPTP block – mitochondrial permeability transition pore inhibitors, primary screen, biochemical, isolated mouse mitochondria, absorbance | Ca2+ swelling absorbance, 30 min | inhibition, % at 10 µM | 360,000 compounds, 1.4% hits;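 active = inhibition of 50% or more, scaled per plate between neutral and stimulator controls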;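 note: 0% = DMSO wells given calcium and 100% = 1 mM EGTA wells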
# Beta cell apopt – inhibitors of cytokine-induced beta cell apoptosis, primary screen, luminescence. INS-1E cytokine-induced death, ATP luminescence, 48 h; percent of positive-control rescue, neutral wells zero. protection from apoptosis, % (no concentration beside the values). 300,000 compounds, 0.8% hits. AID 435005, 2010;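 active = Every replicate reaches about 75%, or at least half do and their mean reaches it too, limit read from the data; inconclusive = At least half of replicates reach the limit but their mean does not; inactive = Under half of replicates reach the limit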;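 note: 0% = cytokine-treated negative control wells and 100% = positive control rescue; higher means more ATP so stronger rescue from cytokine killing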
# Mdm2 MdmX PPI – inhibitors of human Mdm2-MdmX association, primary screen, cell-based, luminescence, split luciferase, SaOS-2, uHTS; Protein Mdm4 (Homo sapiens) + E3 ubiquitin-protein ligase Mdm2 (Homo sapiens), …; SaOS-2 split-luciferase Mdm2/MdmX complementation; inhibition, % at 8 µM; 330,000 compounds, 3% hits; AID 485346, 2010;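 active = inhibition of at least 50% at 8 µM in the primary screen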
# GRIN3A LBD mod – binders of NR3A ligand-binding domain, primary screen, biophysical, differential scanning fluorimetry, uHTS; NR3A LBD differential scanning fluorimetry, Tm shift; 0% = protein alone, 100% = glycine-bound protein; Tm shift relative to glycine control, % at 25 µM; 340,000 compounds, 2.5% hits; AID 1259313, 2017;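 active = melting temperature shift of at least 10% of the positive control shift, at one fixed dose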
# SKKanGAS inh – S. pyogenes SKKanGAS growth inhibitors in kanamycin, primary screen, streptokinase expression inhibitor project, SKKanGAS strain, BacTiter-Glo luminescence; 300,000 compounds, 1.3% hits; 6 h; inhibition, % at 7.5 µM;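 active = mean replicate score, as percent of positive control median, at least 50; inconclusive = mean below 50 but one replicate at or above 50; inactive = mean and every replicate below 50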;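 note: strain carries kanamycin resistance gene driven by streptokinase promoter and grows in 40 µg/ml kanamycin; loss of luminescence reflects streptokinase promoter inhibition or plain growth inhibition; 0% = median of DMSO wells and 100% = positive control at its reference dose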
# Mdm2 MdmX conf – Mdm2-MdmX complex disruptors, retested hits, confirmation, luminescence, single concentration; Mdm2-MdmX binding, luminescent assay; shares compounds with Mdm2 MdmX PPI; AID 489028, 2010; inhibition, % at 8 µM; 10,000 compounds, 55% hits; in the data active = inhibition above about 40%
# Full FLuc ctr – full-length luciferase signal inhibition, confirmation, counter-screen for Mdm2/MdmX interaction inhibitor project, cell-based, single concentration, SaOS-2; shares compounds with Mdm2 MdmX PPI; SaOS-2 full-length luciferase counterscreen, luminescence; inhibition, % at 8 µM; 6,200 compounds, 77% hits;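 active = mean inhibition at 8 µM reaching about 37%, which flags the compound as non-specific, limit read from the data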;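 note: p53-null SaOS-2 cells with luciferase driven by a doxycycline-inducible promoter; compound on cells about two nights before reading with doxycycline added after day one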
# * marks the source's active call; other numbers are inactive results; ? = inconclusive; / = no result given.
SMILES,CSC inhib,MPTP block,Beta cell apopt,Mdm2 MdmX PPI,GRIN3A LBD mod,SKKanGAS inh,Mdm2 MdmX conf,Full FLuc ctr
CCCOc1ccc(C(=O)Nc2ccc3c(c2)OCO3)cc1,58,-1,5,-108,-15,-2,/,/
CCOc1ccc(S(=O)(=O)N2CCN(C(=O)c3ccccc3Cc3ccccc3)CC2)cc1,-1,-1,-2,21,2,-4,/,/
O=C(NC(Nc1cc(C(F)(F)F)ccc1Cl)C(=O)c1ccccc1)c1ccccc1 (centres undefined),13,9,13,52*,0,5,8,/
CC(C)C[C@@H](CO)N(Cc1ccccc1)S(=O)(=O)N(Cc1ccccc1)[C@@H](CO)CC(C)C,126*,20,12,83*,-4,/,-20,/
COCCCNC(=O)CCc1nc2cccnc2n1Cc1ccccc1,5,1,2,-13,1,1,/,/
CCc1nnc(NC(=O)c2nc(S(=O)(=O)Cc3ccccc3)ncc2Cl)s1,101*,0,-37,100*,-1,0,49*,6
COc1cc(NC(=O)CSc2ccc(-c3ccccn3)nn2)cc(OC)c1,-13,-2,30,65*,-3,-3,59*,57*
Cc1cc(C)nc(NC(N)=NCCc2c[nH]c3ccccc23)n1,-3,1,-3,72*,0,?,52*,54*
COc1ccc(/C=C/C(=O)NC(=S)NNC(=O)c2cccs2)cc1,12,6,15,54*,-19,94*,53*,73*
COc1ccc(C(=O)/C=C2/C(=O)Nc3ccccc32)c(OC)c1,75*,0,-5,86*,1,9,26,/
CCc1ccc(NC(=O)CSc2ccc(-c3ccccn3)nn2)cc1,6,0,86*,71*,-1,-1,45*,73*
CC(=O)c1cccc(OCC(O)CNCCc2ccc(Cl)cc2)c1 (centres undefined),13,0,-4,-32,0,4,/,/
COc1ccc2oc(C(=O)Nc3nc(-c4ccccn4)cs3)c(C)c2c1,30,-2,12,60*,9,84*,59*,69*
Cc1ccc(C(C)C)c(OCC(=O)NC(=S)Nc2ccccc2N2CCOCC2)c1,67,0,3,40,-1,-14,/,/
O=C(CN1C(=O)c2cccnc2Oc2ccc(Cl)cc21)N1CCCC1,-21,2,-8,-20,0,-3,/,/
CC(=O)c1ccc(NC(=O)CSc2nc(C3CC3)nc3ccccc23)cc1,16,1,6,64*,1,21,39,/
CCOc1ccc(N=Nc2cc(C(C)C)ccc2O)cc1,13,2,10,-16,2,-3,/,/
CCS(=O)(=O)N1CCN(Cc2c[nH]c3ccccc23)CC1,-3,0,-6,13,0,0,/,/
Cc1ccc(NC(=O)c2ccc(Cl)cc2Cl)cc1O,25,3,6,-198,-2,-1,/,/
COc1ccc(CN(C)C[C@H]2OCCCC[C@@H](C)Oc3ccc(NC(=O)c4ccccc4)cc3C(=O)N([C@H](C)CO)C[C@@H]2C)cc1,/,-1,/,/,/,/,/,/
CC(C)(C)OC(=O)N1CCC[C@H]1c1nnc(SCC(=O)Nc2cccc(Cl)c2)o1,-1,8,1,30,-2,-2,/,/
Cc1ccc(CNC(=O)c2cc(-c3ccccc3)nn2CC2CC(c3cccc([N+](=O)[O-])c3)=NO2)cc1 (centres undefined),-3,-1,-1,28,-4,4,/,/
O=C(COc1ccc(Br)cc1Cl)NNC(=O)c1ccccc1,/,0,/,-18,0,/,/,/
COc1ccc(CN2C[C@@H](CO)O[C@@H](n3cnc4c(N5CCN(c6ccccc6)CC5)ncnc43)C2)cc1,/,0,/,/,/,/,/,/
CCOC(=O)CSc1nc2c(c(=O)[nH]1)C(C)(CC)Cc1ccccc1-2 (centres undefined),71,2,?,57*,-3,9,53*,54*
SMILES,CSC inhib,MPTP block,Beta cell apopt,Mdm2 MdmX PPI,GRIN3A LBD mod,SKKanGAS inh,Mdm2 MdmX conf,Full FLuc ctr
CCOc1ccc(-c2nnc3ccc(SCC(=O)Nc4nc5ccccc5s4)nn23)cc1,-23,1,7,16,5,10,/,/
Cc1cc(OC(=O)c2ccccc2Br)c([N+](=O)[O-])c(=O)[nH]1,-7,-2,1,-10,-2,0,/,/
CCN(CC)c1ccc(/C=N/NC(=O)c2cccc(S(=O)(=O)Nc3ccccc3OC)c2)c(O)c1,108*,2,91*,77*,14*,17,79*,15
CCN1C(=O)C(=Cc2cccc(OC)c2Oc2ccc([N+](=O)[O-])cc2[N+](=O)[O-])SC1=S,77*,0,99*,100*,-3,9,95*,28
COc1ccc(/C=C2\SC(=S)N(CCCCCC(=O)Nc3cc(C)on3)C2=O)cc1OC,-6,1,6,66*,4,3,13,/
CC(C)C(c1nnnn1Cc1ccc2c(c1)OCO2)N1CCN(C)CC1 (centres undefined),-3,0,0,10,1,-2,/,/
Cc1nc(C(=O)Nc2ccc(Cl)cc2)sc1C1(C)CC(c2cccc([N+](=O)[O-])c2)=NO1 (centres undefined),5,1,14,61*,-5,19,36,47*
Cc1cc(N/N=C/c2ccc(Cl)cc2Cl)nc(NCc2ccccc2)n1,?,15,/,71*,-1,92*,31,/
CN(C)CC(O)COc1cccc(OCC(O)CN(C)C)c1 (centres undefined),-13,5,-5,13,-1,4,/,/
O=C1C=C(Nc2cccc3cccnc23)c2ccccc2C1=O,58,0,-6,63*,-4,63*,57*,70*
CN1CCN(c2ccc([N+](=O)[O-])cc2/C=N/NC(=O)c2cccc([N+](=O)[O-])c2)CC1,22,/,1,51*,/,-2,-4,/
COc1ccc(/C=C2/SC(=S)N(CCCC(=O)Nc3ccc(O)cc3)C2=O)cc1,32,8,-13,88*,13*,7,90*,56*
COc1cccc(-c2nc(CS(=O)(=O)CC(=O)NCCN3CCOCC3)c(C)o2)c1,-8,2,-3,-5,-4,-5,/,/
O=C(CCl)Nc1ccccc1Sc1ccc(Cl)cc1,42,6,-16,79*,-1,8,71*,55*

# Source: PubChem BioAssay (several laboratories)
